Experimental data published in PubChem BioAssay (Tox21).
A number with no mark means an inactive call. Records with an inconclusive call do not appear. A call without a number means that no potency is given here. Calls of active or inactive are those of the source. Unless noted, calls come from the whole dose curve; as a rule, active = well fitted curve in the direction sought with a large enough effect in the repeat runs; inconclusive = weak or mixed curves; inactive = no such curve, though single readings can be large; an effect the other way counts as inactive or inconclusive.

Experiments:
[1] = qHTS assay for small molecules that induce genotoxicity in human embryonic kidney cells expressing luciferase-tagged ATAD5 (AID 651632); details: HEK293T ATAD5-luciferase induction, 16 h; series mostly up to 83.3 µM; note: nearly all actives have a fitted effect of over 15% in size
How it was run: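 Increased luciferase signal from ATAD5-tagged reporter cells indicates DNA-damage-driven ATAD5 induction. HEK293T cells are treated for 16 hr at 37C before detection with Amplite.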

[2] = qHTS assay for small molecule agonists of the p53 signaling pathway - cell viability (AID 651633; calls by dose curve;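 note: p53RE-bla HCT reporter cells with a stable beta-lactamase p53 reporter; nearly all actives have a fitted effect of over 30% in size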); details: p53RE-bla HCT-116 viability, ATP luminescence, 16 h; series mostly up to 83.3 µM
How it was run: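 p53RE-bla cells were treated with compound for 16 hours at 37 C. Cytotoxicity was then measured as CellTiter-Glo luminescence after 30 min at room temperature.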

[3] = qHTS assay for small molecule disruptors of the mitochondrial membrane potential - cell viability (AID 720634; calls by dose curve; note: nearly all actives have a fitted effect of over 20% in size; note: potency is the fitted concentration of half-maximal effect); details: HepG2 viability, ATP luminescence (CellTiter-Glo), 1 h; series mostly up to 83.2 µM
How it was run: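 After overnight attachment at 37 C, HepG2 cells received compound or DMSO vehicle for 1 hr. Viability is then taken from ATP-driven luminescence following a 30 min room-temperature CellTiter-Glo step.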

[4] = qHTS assay to test for compound auto fluorescence at 590 nm (red) in HepG2 cells (AID 720674); details: HepG2 autofluorescence, red 540/590 nm, 1 h; series mostly up to 91.3 µM
How it was run: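 HepG2 cells, 2,000 per well in MEM with 10% FBS, attached overnight at 37 C, then got 23 nL compound or DMSO. After 1 hr at 37 C, 5% CO2, red fluorescence was read at 540/590 nm against Rose Bengal sodium as reference.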

[5] = qHTS assay to test for compound auto fluorescence at 460 nm (blue) in HEK293 cells (AID 720678); details: blue autofluorescence 405/460 nm; series mostly up to 91.3 µM
How it was run: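 Auto fluorescence in the blue band was quantified as triamterene equivalency. HEK293 cells were seeded at 2,000/well, dosed after a 4-5 hr attachment, and kept overnight at 37C before the 405/460 nm reading.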

[6] = qHTS assay to test for compound auto fluorescence at 590 nm (red) in HEK293 cells (AID 720679); details: red autofluorescence 540/590 nm; series mostly up to 91.3 µM
How it was run: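 Autofluorescence equivalency to Rose Bengal sodium, 540/590nm, in HEK293 cells exposed overnight to 23 nL compound per well.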

[7] = qHTS assay for small molecules that induce genotoxicity in human embryonic kidney cells expressing luciferase-tagged ATAD5 - cell viability (AID 651634; calls by dose curve; note: nearly all actives have a fitted effect of over 25% in size; note: potency is the fitted concentration of half-maximal effect); details: HEK293T ATAD5-luc cells viability, CellTiter-Fluor, 15.5 h; series mostly up to 83.3 µM
How it was run: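 Cytotoxicity counterscreen in HEK293T cells bearing an ATAD5-luciferase reporter: live-cell protease activity measured by CellTiter-Fluor fluorescence after 15.5 hr compound exposure.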

[8] = qHTS assay to test for compound auto fluorescence at 535 nm (green) in HepG2 cells (AID 720675); details: green autofluorescence 485/535 nm, 1 h; series mostly up to 91.3 µM
[9] = qHTS assay for small molecule disruptors of the mitochondrial membrane potential (AID 720635); details: HepG2 mitochondrial membrane potential, Mito-MPS dye ratio; series mostly up to 83.2 µM; note: potency is the fitted concentration of half-maximal effect
How it was run: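 HepG2 cells exposed to compound 1 hr at 37C, then Mito-MPS dye 30 min. Ratio read of aggregate (540/590 nm) versus monomer (490/535 nm) fluorescence.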

OCCCBr
Potency [1]: inactive | Potency [2]: inactive | Potency [3]: inactive | outcome [4]: inactive | outcome [5]: inactive | outcome [6]: inactive

Nc1ccc([N+](=O)[O-])cc1[N+](=O)[O-]
Potency [1]: inactive | Potency [2]: inactive | Potency [3]: inactive | outcome [4]: inactive | outcome [6]: inactive

C=COC(C)=O
Potency [1]: inactive | Potency [7]: inactive | Potency [3]: inactive | outcome [4]: inactive | outcome [8]: inactive | outcome [5]: inactive | outcome [6]: inactive

O=C(O)C(F)(F)C(F)(F)C(F)(F)C(F)(F)C(F)(F)C(F)(F)C(F)(F)C(F)(F)C(F)(F)C(F)(F)F
Potency [1]: inactive | Potency [7]: inactive | Potency [3]: inactive | outcome [4]: inactive | outcome [5]: inactive

COc1cc(Cl)c(OC)cc1Cl
Potency [1]: inactive | Potency [2]: inactive | Potency [3]: inactive | outcome [4]: inactive | outcome [8]: inactive | outcome [5]: inactive | outcome [6]: inactive

C=CCC1([C@H](C)CCC)C(=O)NC(=O)NC1=O
Potency [1]: inactive | Potency [7]: inactive | Potency [3]: inactive | outcome [4]: inactive | outcome [8]: inactive | outcome [6]: inactive

NC(=O)CI
Potency [1]: inactive | Potency [7]: inactive | Potency [3]: inactive | outcome [4]: inactive | outcome [8]: inactive | outcome [5]: inactive | outcome [6]: inactive

O=C(NC(=O)c1c(F)cccc1F)Nc1ccc(OC(F)(F)C(F)OC(F)(F)F)c(Cl)c1 (centres undefined)
Potency [1]: inactive | Potency [7]: inactive | Potency [3]: inactive | outcome [4]: inactive | outcome [8]: inactive | outcome [5]: inactive | outcome [6]: inactive

O=C(CBr)c1ccccc1
Potency [1]: inactive | Potency [2]: inactive | Potency [3]: inactive | outcome [4]: inactive | outcome [8]: inactive | outcome [5]: inactive | outcome [6]: inactive

CCOC(=O)CBr
Potency [1]: inactive | Potency [7]: inactive | Potency [3]: inactive | outcome [4]: inactive | outcome [8]: inactive | outcome [5]: inactive | outcome [6]: inactive

Cc1c(F)c(F)c(COC(=O)C2C(/C=C(\Cl)C(F)(F)F)C2(C)C)c(F)c1F (centres undefined)
Potency [1]: inactive | Potency [3]: inactive | Potency [9]: 30.6 µM (active) | outcome [4]: inactive | outcome [8]: inactive | outcome [5]: inactive | outcome [6]: inactive

Clc1cc(C(Cl)(Cl)Cl)cnc1Cl
Potency [2]: inactive | Potency [3]: inactive | outcome [4]: inactive | outcome [5]: inactive | outcome [6]: inactive

CC(C)O.CC(C)O.OCCN(CCO)CCO.OCCN(CCO)CCO.[Ti]
Potency [7]: inactive | outcome [4]: inactive | outcome [8]: inactive | outcome [6]: inactive

ClCc1ccccc1
Potency [1]: inactive | Potency [3]: inactive | Potency [9]: inactive | outcome [4]: inactive | outcome [8]: inactive | outcome [5]: inactive

CCC(Br)(CC)C(=O)NC(N)=O
Potency [2]: inactive | Potency [7]: inactive | Potency [3]: inactive | Potency [9]: inactive | outcome [4]: inactive | outcome [8]: inactive | outcome [5]: inactive | outcome [6]: inactive

COCCOCCO
Potency [1]: inactive | Potency [3]: inactive | outcome [4]: inactive | outcome [8]: inactive | outcome [5]: inactive | outcome [6]: inactive

CC1(C)CCC(Cc2ccc(Cl)cc2)C1(O)Cn1cncn1 (centres undefined)
Potency [1]: inactive | Potency [3]: 54.5 µM (active) | Potency [9]: 54.5 µM (active) | outcome [4]: inactive | outcome [8]: inactive | outcome [5]: inactive | outcome [6]: inactive

CCCCC(O)(Cn1cncn1)c1ccc(Cl)cc1Cl (centres undefined)
Potency [1]: inactive | Potency [9]: 54.4 µM (active) | outcome [4]: inactive | outcome [5]: inactive | outcome [6]: inactive

O=[N+]([O-])C(Br)(CO)CO
Potency [1]: inactive | Potency [3]: inactive | Potency [9]: inactive | outcome [4]: inactive | outcome [8]: inactive | outcome [5]: inactive | outcome [6]: inactive

CCOP(=S)(Oc1ccc([N+](=O)[O-])cc1)c1ccccc1 (centres undefined)
Potency [1]: inactive | Potency [7]: inactive | Potency [9]: 21.7 µM (active) | outcome [4]: inactive | outcome [8]: inactive | outcome [5]: inactive | outcome [6]: inactive

CC(=O)c1cc2c(cc1C)C(C)(C)C(C)CC2(C)C (centres undefined)
Potency [1]: inactive | Potency [7]: inactive | Potency [9]: 54.5 µM (active) | outcome [4]: inactive | outcome [8]: inactive | outcome [5]: inactive | outcome [6]: inactive

S=C=NCc1ccccc1
Potency [3]: inactive | outcome [4]: inactive | outcome [8]: inactive | outcome [5]: inactive | outcome [6]: inactive

O=C(N[C@H](c1ccccc1)[C@@H]1CN2CCC1CC2)c1c(Cl)ccc(C(F)(F)F)c1Cl
Potency [1]: inactive | Potency [9]: 43.9 µM (active) | outcome [4]: inactive | outcome [8]: inactive | outcome [6]: inactive

CO[C@@H]1[C@H](OC(=O)NC(=O)CCl)CC[C@]2(CO2)[C@H]1[C@@]1(C)O[C@@H]1CC=C(C)C
Potency [2]: inactive | Potency [3]: inactive | fluorescence, relative to Rose Bengal [4]: -0.229% [at 18.6 µM] | fluorescence, % of fluorescein control [8]: -0.0271% [at 18.6 µM] | fluorescence, % of triamterene [5]: 0.0741% [at 18.6 µM] | fluorescence, % of fluorescent control [6]: 0.143% [at 18.6 µM]

CCOS(C)(=O)=O
Potency [1]: inactive | Potency [7]: inactive | Potency [3]: inactive | outcome [4]: inactive | outcome [6]: inactive

OC(c1ccc(Cl)cc1)(c1ccc(Cl)cc1)c1cccnc1
Potency [1]: inactive | Potency [3]: inactive | Potency [9]: 54.5 µM (active) | outcome [4]: inactive | outcome [8]: inactive | outcome [6]: inactive

COC(=O)C(Br)CBr (centres undefined)
Potency [2]: inactive | Potency [7]: inactive | Potency [3]: inactive | outcome [4]: inactive | outcome [5]: inactive | outcome [6]: inactive

BrCC(Br)C1CCC(Br)C(Br)C1 (centres undefined)
Potency [3]: inactive | Potency [9]: 27.2 µM (active) | outcome [4]: inactive | outcome [8]: inactive | outcome [5]: inactive | outcome [6]: inactive

[CH3][Sn]([CH3])([Cl])[Cl]
Potency [1]: inactive | Potency [7]: inactive | Potency [3]: inactive | outcome [4]: inactive | outcome [5]: inactive | outcome [6]: inactive

CC(C)(C)c1cc([N+](=O)[O-])cc([N+](=O)[O-])c1O
Potency [1]: inactive | Potency [7]: 6.09 µM (active) | Potency [9]: 0.484 µM (active) | outcome [4]: inactive | outcome [8]: inactive | outcome [5]: inactive | outcome [6]: inactive

COC(C)(C)CCC[C@H](C)C/C=C/C(C)=C/C(=O)OC(C)C
Potency [1]: inactive | Potency [7]: inactive | Potency [9]: 30.6 µM (active) | outcome [4]: inactive | outcome [8]: inactive | outcome [5]: inactive | outcome [6]: inactive

CC1(C)[C@H](C=C(Cl)Cl)[C@@H]1C(=O)O[C@@H](C#N)c1cccc(Oc2ccccc2)c1
Potency [1]: inactive | Potency [7]: inactive | outcome [4]: inactive | outcome [8]: inactive | outcome [6]: inactive

CCCC(Cn1cncn1)c1ccc(Cl)cc1Cl (centres undefined)
Potency [1]: inactive | Potency [7]: inactive | outcome [4]: inactive | outcome [8]: inactive | outcome [5]: inactive | outcome [6]: inactive

CC(C)(C)C(O)C(Oc1ccc(Cl)cc1)n1cncn1 (centres undefined)
Potency [1]: inactive | outcome [4]: inactive | outcome [8]: inactive | outcome [5]: inactive | outcome [6]: inactive

CO/N=C(/C(=O)OC)c1ccccc1COc1ccccc1C
Potency [1]: inactive | Potency [7]: inactive | outcome [4]: inactive | outcome [8]: inactive | outcome [5]: inactive | outcome [6]: inactive

O=C=Nc1ccc(Cl)cc1
Potency [2]: inactive | Potency [3]: 21.7 µM (active) | Potency [9]: 0.172 µM (active) | outcome [4]: inactive | outcome [8]: inactive | outcome [5]: inactive | outcome [6]: inactive

C=CCN1CC[C@]23c4c5ccc(O)c4O[C@H]2C(=O)CC[C@@]3(O)[C@H]1C5
Potency [2]: inactive | Potency [7]: inactive | Potency [3]: inactive | Potency [9]: inactive | outcome [4]: inactive | outcome [8]: inactive | outcome [5]: inactive | outcome [6]: inactive

Cl/C=C\C[N+]12CN3CN(CN(C3)C1)C2
Potency [3]: inactive | Potency [9]: inactive | outcome [4]: inactive | outcome [8]: inactive | outcome [6]: inactive

COC(=O)C(C)N(C(=O)Cc1ccccc1)c1c(C)cccc1C (centres undefined)
Potency [1]: inactive | outcome [4]: inactive | outcome [8]: inactive | outcome [5]: inactive | outcome [6]: inactive

Cc1ccc(-c2c(Cl)nc(C#N)n2S(=O)(=O)N(C)C)cc1
Potency [1]: inactive | Potency [7]: inactive | outcome [4]: inactive | outcome [8]: inactive | outcome [5]: inactive | outcome [6]: inactive

N#CCC#N
Potency [1]: inactive | Potency [3]: inactive | outcome [4]: inactive | outcome [8]: inactive | outcome [5]: inactive

CCCN(CCCl)c1c([N+](=O)[O-])cc(C(F)(F)F)cc1[N+](=O)[O-]
Potency [1]: inactive | Potency [7]: inactive | outcome [4]: inactive | outcome [8]: inactive | outcome [5]: inactive | outcome [6]: inactive

NS(=O)(=O)C(F)(F)C(F)(F)C(F)(F)C(F)(F)C(F)(F)C(F)(F)C(F)(F)C(F)(F)F
Potency [1]: inactive | Potency [7]: inactive | Potency [9]: 1.93 µM (active) | outcome [4]: inactive | outcome [8]: inactive | outcome [6]: inactive

O=C1C(=O)c2cccc3cccc1c23
Potency [2]: inactive | Potency [7]: 54.4 µM (active) | Potency [9]: 54.4 µM (active) | outcome [4]: inactive | outcome [8]: inactive | outcome [5]: inactive | outcome [6]: inactive

II
Potency [1]: inactive | Potency [3]: inactive | outcome [4]: inactive | outcome [8]: inactive | outcome [6]: inactive
